Source: PubChem (National Center for Advancing Translational Sciences (NCATS))
This is a sample that favours compounds with a hit; in the whole collection about 10% have one here.
ELG1 DNA repair: qHTS screen for small molecules that inhibit ELG1-dependent DNA repair in human embryonic kidney (HEK293T) cells expressing luciferase-tagged ELG1. HEK293T ELG1-luciferase reporter, luminescence, 16 h; DNA damage induced by 5-fluorouridine. Potency, µM (top dose mostly 46.1 µM), hits mostly inhibitors. 330,000 tested, 2.3% active. AID 504467, 2011; further: nearly all actives have a fitted effect of over 55% in size
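Cells (2,000 per well) received 5-fluorouridine plus test compound or DMSO and were incubated 16 hr at 37 °C, 5% CO2. Luciferase activity was read by luminescence 30 min after ONE-Glo addition; signal suppression marked inhibition of damage-induced ELG1 function.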
Gal4-VP16 FLuc: VP16 counterscreen qHTS for inhibitors of ROR gamma transcriptional activity. Drosophila S2 Gal4-VP16 UAS-luciferase, luminescence, 20 h. Potency, µM (doses to about 53.6 µM), hits mostly inhibitors. 310,000 tested, 3.5% active;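 further: Gal4-VP16 expression switched on by copper sulfate through the metallothionein promoter; nearly all actives have a fitted effect of over 50% in size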
SW480 rerep: A quantitative high throughput screen for small molecules that induce DNA re-replication in SW480 colon adenocarcinoma cells; SW480 DNA re-replication, Hoechst DNA content imaging, 48 h; Potency, µM (highest dose often 46.1 µM), hits mostly activators; 340,000 tested, 1.8% active; further: nearly all actives have a fitted effect of over 55% in size
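Hoechst fluorescence of nuclei (405 nm excitation, 500-530 nm emission) measured by plate-scanning imager after 48 hr compound exposure at 37 C; re-replication scored as increased number of nuclei with elevated intensity.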
MCF10A rereplic: A quantitative high throughput screen for small molecules that induce DNA re-replication in MCF 10a normal breast cells; MCF 10A DNA re-replication, Hoechst nuclear intensity, 48 h; 350,000 tested, 2.9% active; Potency, µM (series often up to 46.1 µM), hits mostly activators; further: nearly all actives have a fitted effect of over 50% in size
RORgamma inh: qHTS for inhibitors of ROR gamma transcriptional activity. Nuclear receptor ROR-gamma (Mus musculus), P51450. Drosophila S2 Gal4-RORgamma UAS-luciferase reporter, 20 h. Potency, µM (top dose mostly 53.6 µM), hits mostly inhibitors. 310,000 tested, 5.4% active; further: nearly all actives have a fitted effect of over 60% in size
Target sequence (P51450 whole entry, looked up, the tested form may be a part): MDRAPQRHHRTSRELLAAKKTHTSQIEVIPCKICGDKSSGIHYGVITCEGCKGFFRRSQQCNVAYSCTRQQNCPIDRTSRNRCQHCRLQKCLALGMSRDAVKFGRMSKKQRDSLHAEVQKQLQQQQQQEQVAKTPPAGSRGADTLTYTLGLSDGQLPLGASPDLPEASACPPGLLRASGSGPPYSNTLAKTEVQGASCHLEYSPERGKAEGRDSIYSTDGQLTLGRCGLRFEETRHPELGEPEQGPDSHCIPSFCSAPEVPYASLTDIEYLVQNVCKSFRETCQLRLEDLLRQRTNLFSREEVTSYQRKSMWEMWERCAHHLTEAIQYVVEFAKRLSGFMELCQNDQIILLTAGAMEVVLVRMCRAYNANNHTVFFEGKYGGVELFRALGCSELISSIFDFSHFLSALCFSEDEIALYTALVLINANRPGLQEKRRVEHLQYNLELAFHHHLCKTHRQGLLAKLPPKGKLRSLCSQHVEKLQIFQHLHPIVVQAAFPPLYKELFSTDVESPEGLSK
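Schneider cells (Drosophila), stable Gal4 DBD–ROR gamma + UAS-luc; 1 hr cmpd preincubation; Cu2+ induction 700 uM final; 20 hr ambient; luminescence.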
Each line names hits and unclear results; the compound was inactive in the other large screens. The call rests on the fitted dose curve; in most records, active means well fitted curve in the direction sought with a large enough effect; inconclusive means small, poorly fitted or top-dose-only effect, or another doubt; inactive means no such curve, though single readings can be large; an effect the other way counts as inactive or inconclusive.

C=CCOc1cccc(C(=O)N2CCCC(Nc3ccc4c(c3)OCCO4)C2)c1 (stereo unspecified)	MCF10A rereplic inconclusive, RORgamma inh inconclusive
COc1ccc(/C=N/NC(=O)c2ccccc2O)cc1Cn1cc(Cl)cn1	Gal4-VP16 FLuc 14µM, RORgamma inh 6.3µM
C/C(CC(=O)Nc1ccc(Cl)c(Cl)c1)=N\NC(N)=S	Gal4-VP16 FLuc 11.2µM, RORgamma inh 5.62µM
CCOc1ccc(S(=O)(=O)/N=C(\N)c2ccccc2)cc1	ELG1 DNA repair 23µM, RORgamma inh inconclusive
O=C(/C=C/c1ccccc1F)c1cccc([N+](=O)[O-])c1	ELG1 DNA repair inconclusive, Gal4-VP16 FLuc inconclusive, MCF10A rereplic 20.6µM, RORgamma inh inconclusive
CCCCC(=O)NC(=S)NNS(=O)(=O)c1ccccc1	Gal4-VP16 FLuc 20µM, RORgamma inh 13µM
Cc1cc(C)n(CC(=O)N/N=C/c2cc([N+](=O)[O-])ccc2O)n1	ELG1 DNA repair inconclusive, Gal4-VP16 FLuc 2.82µM, SW480 rerep inconclusive, RORgamma inh 2.82µM
COCCn1c(=S)[nH]c2sc3c(c2c1=O)CCC(C)C3 (stereo unspecified)	Gal4-VP16 FLuc 1.3µM, SW480 rerep inconclusive, MCF10A rereplic inconclusive, RORgamma inh 1.1µM
COc1ccc(C(=O)N2N=C(c3cccs3)CC2c2ccccc2O)cc1 (stereo unspecified)	ELG1 DNA repair inconclusive, SW480 rerep 16µM
COc1ccc(Cc2nc(C)cc(Cl)n2)cc1[N+](=O)[O-]	none
Cc1ccc2c(c1)C(=O)CCN2	ELG1 DNA repair inconclusive
COc1ccc(Br)cc1CN(C)C(C)C(=O)Nc1cccc(C(C)=O)c1 (stereo unspecified)	ELG1 DNA repair 25.9µM
O=C(C1CCCCC1)N1CCC(c2nc3ccccc3[nH]2)CC1	none
COc1cccc(-c2nnc3n2N=C(c2c(OC)cccc2OC)CS3)c1	none (no result: ELG1 DNA repair, SW480 rerep, MCF10A rereplic)
Cc1cccc2sc(N(CCN3CCOCC3)C(=O)CCS(=O)(=O)c3ccccc3)nc12	SW480 rerep inconclusive, MCF10A rereplic inconclusive (no result: Gal4-VP16 FLuc, RORgamma inh)
COc1ccc2nc(NC(=O)c3ccc(NC(=O)C4CCCO4)cc3)sc2c1 (stereo unspecified)	ELG1 DNA repair inconclusive, SW480 rerep inconclusive, MCF10A rereplic 20.6µM
COc1cccc(-c2nn(C)c3sc(C(=O)N4CCN(c5ccccn5)CC4)cc23)c1	ELG1 DNA repair inconclusive, Gal4-VP16 FLuc inconclusive, SW480 rerep inconclusive, MCF10A rereplic inconclusive
CC1=C([N+](=O)[O-])C(c2cccc(Br)c2)C2=C(N1)c1ccccc1C2=O (stereo unspecified)	Gal4-VP16 FLuc inconclusive, SW480 rerep 0.651µM, MCF10A rereplic inconclusive
COc1ccc(C(=O)NNC(=S)NC(=O)c2cc(-c3ccccc3)nc3ccccc23)cc1	Gal4-VP16 FLuc inconclusive, SW480 rerep inconclusive, RORgamma inh 10µM
O=C(NCCC1=CCCCC1)C1CCN(S(=O)(=O)c2ccc(Br)s2)CC1	MCF10A rereplic inconclusive, RORgamma inh inconclusive
O=C(N/N=C/c1ccccn1)NC12CC3CC(CC(C3)C1)C2	ELG1 DNA repair inconclusive
Cc1cc(C(=O)N/N=C/c2ccc([N+](=O)[O-])s2)c2ccccc2n1	ELG1 DNA repair 21µM, Gal4-VP16 FLuc 3.5µM, MCF10A rereplic inconclusive, RORgamma inh 5.6µM
COc1ccc(C(=O)Nc2cccc(-c3ccc4nncn4n3)c2)cc1	none
COC(=O)Cn1c2c(c3cc(C)ccc31)CCCC2NC(C)c1ccccc1 (stereo unspecified)	Gal4-VP16 FLuc inconclusive
CN(C)C(CNC(=O)C1CC(=O)N(Cc2ccccc2)C1)c1ccccc1 (stereo unspecified)	none (no result: Gal4-VP16 FLuc, RORgamma inh)
O=C(Nc1ccccc1N1CCCCC1)c1ccc(-c2cccc(Cl)c2)o1	MCF10A rereplic 16.4µM
O=C(CCSc1ccccc1)N1CCN(c2ccccc2)CC1	ELG1 DNA repair inconclusive, MCF10A rereplic inconclusive
Cc1cc(Cl)ccc1OCC(=O)Nc1ccccc1C(=O)N1CCOCC1	ELG1 DNA repair inconclusive
O=[N+]([O-])c1ccc(O)c(N=Cc2sc3ccccc3c2O)c1	Gal4-VP16 FLuc inconclusive, SW480 rerep inconclusive, RORgamma inh inconclusive
CCc1ccc(NC(=S)N2CCN(c3cccc(C(F)(F)F)c3)CC2)cc1	Gal4-VP16 FLuc 35.5µM, RORgamma inh 12.6µM
Cc1ccc(-c2noc(C3CCCN(C(=O)c4ccc(F)cc4F)C3)n2)cc1 (stereo unspecified)	Gal4-VP16 FLuc inconclusive, MCF10A rereplic inconclusive, RORgamma inh inconclusive
Cc1ccc(OCc2n[nH]c(=S)n2Cc2ccccc2)cc1	Gal4-VP16 FLuc 6.3µM, RORgamma inh 0.89µM
Cc1ccc(SC2=C(Sc3ccc(C)cc3)C(=O)c3ccccc3C2=O)cc1	ELG1 DNA repair inconclusive, SW480 rerep 8.2µM, MCF10A rereplic 3.26µM
Cc1ccc(S(=O)(=O)N(C)C)cc1NC(=O)c1c(-c2c(F)cccc2Cl)noc1C	ELG1 DNA repair 25.9µM, RORgamma inh inconclusive
Cc1cccc(NC(=O)CSc2nnc(-c3ccccc3C)o2)c1	ELG1 DNA repair inconclusive, RORgamma inh 5µM
O=C(CCN1C(=O)c2ccccc2S1(=O)=O)N1CCN(c2cccc(Cl)c2)CC1	none (no result: Gal4-VP16 FLuc, RORgamma inh)
Cc1nc2cc(C)c(C)cc2s1	none
CC1CC(C)(C)NC(=S)N1CCCC(=O)N1CCN(c2ccccc2F)CC1 (stereo unspecified)	Gal4-VP16 FLuc inconclusive, RORgamma inh 14µM
O=C(Nc1nnc(-c2ccccc2)s1)c1ccccc1F	ELG1 DNA repair inconclusive, RORgamma inh 12.6µM
CCCOC(=O)CN1C(=O)c2ccc(C(=O)OCCC)cc2C1=O	none
CCCn1c(=N)n(CC(=O)C(C)(C)C)c2ccccc21	RORgamma inh inconclusive
C/C(=N/NC(=O)c1cccs1)c1c(C)[nH]n(-c2nc3ccccc3s2)c1=O	ELG1 DNA repair inconclusive, Gal4-VP16 FLuc 2µM, SW480 rerep inconclusive, RORgamma inh 1.4µM
Cc1ccc(Nc2nc(CSc3nnc(-c4ccc(F)cc4)n3C)cs2)cc1	ELG1 DNA repair inconclusive, SW480 rerep inconclusive, RORgamma inh 11µM
CCOC(=O)C(C)c1c(C(=O)c2ccc(C)nc2)c2ccccc2n1C (stereo unspecified)	none (no result: SW480 rerep, MCF10A rereplic)
Cc1cc(C(=O)N/N=C/c2ccc3c(c2)OCO3)c2ccccc2n1	ELG1 DNA repair inconclusive, SW480 rerep 10µM, MCF10A rereplic inconclusive
CNC(=O)c1cc2ccccc2o1	ELG1 DNA repair inconclusive, RORgamma inh inconclusive
COc1cccc(C2(C)NC(=O)N(CC(=O)Nc3ccc(N4CCOCC4)cc3)C2=O)c1 (stereo unspecified)	none (no result: Gal4-VP16 FLuc, RORgamma inh)
COCc1cc(CN2CCCC2)c(O)c2ncccc12	ELG1 DNA repair inconclusive, Gal4-VP16 FLuc 8.9µM, RORgamma inh 10µM
Cc1cc(CCNC=O)c(C)c2c1oc1ccccc12	none (no result: ELG1 DNA repair, Gal4-VP16 FLuc, RORgamma inh)
